Laboratory results from the supplement of paper PMC8728848.
About 410 targets per protein were measured; listed, in parts, are those with the strongest signals and a random draw of the rest.

Assays:
Assay in all cases: glycan array binding signal (z-score within array); higher = stronger binding
Details in all cases: glycan notation: IUPAC condensed, linker removed
[1] = target: Fuc(a1-2)Gal(b1-3)GalNAc(a1-3)[Fuc(a1-2)]Gal(b1-4)GlcNAc
Procedure, shortened: (§1)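 Negative Z-scores can be read as non-binding. The Z-score is calculated within each array and then averaged across arrays of one protein sequence at different concentrations or buffers and across linkers. Arrays, 3228 in all, were curated from the Consortium for Functional Glycomics database and kept only where the protein sequence was available.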

[2] = target: Fuc(a1-2)Gal(b1-3)GlcNAc(b1-3)GalNAc
Procedure, shortened: as §1

[3] = target: Fuc(a1-2)Gal(b1-3)GlcNAc(b1-3)[Neu5Ac(a2-6)Gal(b1-4)GlcNAc(b1-6)]Gal(b1-4)Glc
Procedure, shortened: as §1

[4] = target: Fuc(a1-2)Gal(b1-3)[Fuc(a1-4)]GlcNAc
Procedure, shortened: as §1

[5] = target: Fuc(a1-2)Gal(b1-4)GlcNAc(b1-2)Man(a1-3)[Fuc(a1-2)Gal(b1-4)GlcNAc(b1-2)Man(a1-6)]Man(b1-4)GlcNAc(b1-4)[Fuc(a1-6)]GlcNAc
Procedure, shortened: as §1

[6] = target: Fuc(a1-2)Gal(b1-4)GlcNAc(b1-2)[Fuc(a1-2)Gal(b1-4)GlcNAc(b1-4)]Man(a1-3)[Fuc(a1-2)Gal(b1-4)GlcNAc(b1-2)Man(a1-6)]Man(b1-4)GlcNAc(b1-4)GlcNAc
Procedure, shortened: as §1

[7] = target: Fuc(a1-2)Gal(b1-4)GlcNAc(b1-3)Gal(b1-4)GlcNAc(b1-2)Man(a1-3)[Fuc(a1-2)Gal(b1-4)GlcNAc(b1-3)Gal(b1-4)GlcNAc(b1-2)Man(a1-6)]Man(b1-4)GlcNAc(b1-4)GlcNAc
Procedure, shortened: as §1

[8] = target: Fuc(a1-2)Gal(b1-4)GlcNAc6S
Procedure, shortened: as §1

[9] = target: Fuc(a1-2)Gal(b1-4)[Fuc(a1-3)]GlcNAc(b1-3)Gal(b1-4)[Fuc(a1-3)]GlcNAc
Procedure, shortened: as §1

[10] = target: Fuc(a1-2)Gal(b1-4)[Fuc(a1-3)]GlcNAc(b1-3)Gal(b1-4)[Fuc(a1-3)]GlcNAc(b1-3)Gal(b1-4)[Fuc(a1-3)]GlcNAc
Procedure, shortened: as §1

[11] = target: Fuc(a1-2)[Gal(a1-3)]Gal
Procedure, shortened: as §1

[12] = target: Fuc(a1-2)[Gal(a1-3)]Gal(b1-3)GlcNAc(b1-6)GalNAc
Procedure, shortened: as §1

[13] = target: Fuc(a1-2)[Gal(a1-3)]Gal(b1-4)GlcNAc
Procedure, shortened: as §1

[14] = target: Fuc(a1-2)[GalNAc(a1-3)]Gal(b1-3)GlcNAc(b1-6)GalNAc
Procedure, shortened: as §1

[15] = target: Fuc(a1-2)[GalNAc(a1-3)]Gal(b1-4)GlcNAc(b1-3)Gal(b1-4)GlcNAc(b1-3)Gal(b1-4)GlcNAc
Procedure, shortened: as §1

[16] = target: Fuc(a1-3)[Gal(b1-4)]GlcNAc(b1-3)Gal(b1-4)[Fuc(a1-3)]GlcNAc(b1-3)Gal(b1-4)[Fuc(a1-3)]GlcNAc
Procedure, shortened: as §1

[17] = target: Fuc(a1-3)[GalNAc(b1-4)]GlcNAc
Procedure, shortened: as §1

[18] = target: Gal(a1-3)Gal
Procedure, shortened: as §1

[19] = target: Gal(a1-3)Gal(b1-3)[Fuc(a1-4)]GlcNAc(b1-2)Man(a1-3)[Gal(a1-3)Gal(b1-3)[Fuc(a1-4)]GlcNAc(b1-2)Man(a1-6)]Man(b1-4)GlcNAc(b1-4)GlcNAc
Procedure, shortened: as §1

[20] = target: Gal(a1-4)Gal(b1-4)Glc
Procedure, shortened: as §1

[21] = target: Gal(a1-4)Gal(b1-4)GlcNAc(b1-3)Gal(b1-4)Glc
Procedure, shortened: as §1

[22] = target: Gal(b1-3)Gal(b1-4)GlcNAc
Procedure, shortened: as §1

[23] = target: Gal(b1-3)GalNAc(a1-3)[Fuc(a1-2)]Gal(b1-4)Glc
Procedure, shortened: as §1

[24] = target: Gal(b1-3)GlcNAc(b1-2)Man(a1-3)[Gal(b1-3)GlcNAc(b1-2)Man(a1-6)]Man(b1-4)GlcNAc(b1-4)[Fuc(a1-6)]GlcNAc
Procedure, shortened: as §1

[25] = target: Gal(b1-3)GlcNAc(b1-2)Man(a1-3)[GlcNAc(b1-4)][Gal(b1-3)GlcNAc(b1-2)Man(a1-6)]Man(b1-4)GlcNAc(b1-4)GlcNAc
Procedure, shortened: as §1

[26] = target: Gal(b1-4)GlcNAc(b1-2)Man
Procedure, shortened: as §1

[27] = target: Gal(b1-4)GlcNAc(b1-2)Man(a1-3)[GlcNAc(b1-2)Man(a1-6)]Man(b1-4)GlcNAc(b1-4)GlcNAc
Procedure, shortened: as §1

[28] = target: Gal(b1-4)GlcNAc(b1-3)Gal(b1-3)GalNAc
Procedure, shortened: as §1

[29] = target: Gal3S6S(b1-4)GlcNAc
Procedure, shortened: as §1

[30] = target: GalNAc(b1-4)GlcNAc(b1-3)GalNAc(b1-4)GlcNAc
Procedure, shortened: as §1

[31] = target: GlcA(b1-3)Gal
Procedure, shortened: as §1

[32] = target: GlcNAc(a1-4)Gal(b1-4)GlcNAc(b1-3)Gal(b1-4)Glc
Procedure, shortened: as §1

[33] = target: GlcNAc(b1-2)Man(a1-3)[GlcNAc(b1-4)][GlcNAc(b1-2)Man(a1-6)]Man(b1-4)GlcNAc(b1-4)GlcNAc
Procedure, shortened: as §1

[34] = target: GlcNAc(b1-2)[GlcNAc(b1-6)]Man(a1-6)[GlcNAc(b1-2)Man(a1-3)]Man(b1-4)GlcNAc(b1-4)[Fuc(a1-6)]GlcNAc
Procedure, shortened: as §1

[35] = target: GlcNAc(b1-3)Gal(b1-4)GlcNAc(b1-3)Gal(b1-4)GlcNAc(b1-2)Man(a1-3)[GlcNAc(b1-3)Gal(b1-4)GlcNAc(b1-3)Gal(b1-4)GlcNAc(b1-2)Man(a1-6)]Man(b1-4)GlcNAc(b1-4)GlcNAc
Procedure, shortened: as §1

[36] = target: GlcNAc(b1-3)Man
Procedure, shortened: as §1

[37] = target: Kdn(a2-3)Gal(b1-4)GlcNAc
Procedure, shortened: as §1

[38] = target: Man(a1-2)Man(a1-3)[Man(a1-2)Man(a1-6)]Man(a1-6)[Man(a1-2)Man(a1-2)Man(a1-3)]Man
Procedure, shortened: as §1

[39] = target: Neu5Ac(a2-3)Gal(b1-3)GalNAc
Procedure, shortened: as §1

[40] = target: Neu5Ac(a2-3)Gal(b1-3)[Fuc(a1-4)]GlcNAc(b1-3)Gal(b1-3)[Fuc(a1-4)]GlcNAc
Procedure, shortened: as §1

[41] = target: Neu5Ac(a2-3)Gal(b1-3)[Neu5Ac(a2-6)]GalNAc
Procedure, shortened: as §1

[42] = target: Neu5Ac(a2-3)Gal(b1-4)GlcNAc(b1-3)Gal(b1-4)GlcNAc(b1-3)[Neu5Ac(a2-3)Gal(b1-4)GlcNAc(b1-3)Gal(b1-4)GlcNAc(b1-6)]GalNAc
Procedure, shortened: as §1

[43] = target: Neu5Ac(a2-3)Gal(b1-4)GlcNAc(b1-3)[Neu5Ac(a2-3)Gal(b1-4)GlcNAc(b1-6)]GalNAc
Procedure, shortened: as §1

[44] = target: Neu5Ac(a2-3)Gal(b1-4)[Fuc(a1-3)]GlcNAc(b1-6)[Neu5Ac(a2-3)Gal(b1-3)]GalNAc
Procedure, shortened: as §1

[45] = target: Neu5Ac(a2-3)Gal(b1-4)[Fuc(a1-3)]GlcNAc6S
Procedure, shortened: as §1

[46] = target: Neu5Ac(a2-3)GalNAc(b1-4)GlcNAc
Procedure, shortened: as §1

[47] = target: Neu5Ac(a2-6)Gal(b1-4)GlcNAc
Procedure, shortened: as §1

[48] = target: Neu5Ac(a2-6)Gal(b1-4)GlcNAc(b1-2)Man(a1-3)[Neu5Ac(a2-3)Gal(b1-4)GlcNAc(b1-2)Man(a1-6)]Man(b1-4)GlcNAc(b1-4)GlcNAc
Procedure, shortened: as §1

B1: LecB PA14 (Pseudomonas aeruginosa) (protein)
chain: MATQGVFTLPANTQFGVTAFANSAGTQTVNVQVNNETVATFTGQSTNNAIIGSKVLNSGGGGKVQILVSVNGRSSDLVSAQVILANELNFALVGSEDSTDNDYNDAVVVINWPLG
glycan array binding signal (z-score) [1]: 0.586 | glycan array binding signal (z-score) [2]: 0.422 | glycan array binding signal (z-score) [3]: 0.308 | glycan array binding signal (z-score) [4]: 2.93 | glycan array binding signal (z-score) [5]: 2.75 | glycan array binding signal (z-score) [6]: 4.68 | glycan array binding signal (z-score) [7]: 7.45 | glycan array binding signal (z-score) [8]: -0.469 | glycan array binding signal (z-score) [9]: 10.2 | glycan array binding signal (z-score) [10]: 7.29 | glycan array binding signal (z-score) [11]: -0.002 | glycan array binding signal (z-score) [12]: -0.543 | glycan array binding signal (z-score) [13]: -0.7 | glycan array binding signal (z-score) [14]: -0.191 | glycan array binding signal (z-score) [15]: -0.182 | glycan array binding signal (z-score) [16]: 4.17 | glycan array binding signal (z-score) [17]: 5.42 | glycan array binding signal (z-score) [18]: -0.72 | glycan array binding signal (z-score) [19]: 2.54 | glycan array binding signal (z-score) [20]: -0.633 | glycan array binding signal (z-score) [21]: 0.061 | glycan array binding signal (z-score) [22]: -0.517 | glycan array binding signal (z-score) [23]: -0.227 | glycan array binding signal (z-score) [24]: 0.647 | glycan array binding signal (z-score) [25]: 0.447 | glycan array binding signal (z-score) [26]: -0.837 | glycan array binding signal (z-score) [27]: 0.016 | glycan array binding signal (z-score) [28]: -0.179 | glycan array binding signal (z-score) [29]: -0.745 | glycan array binding signal (z-score) [30]: -0.272 | glycan array binding signal (z-score) [31]: 0.136 | glycan array binding signal (z-score) [32]: -0.506 | glycan array binding signal (z-score) [33]: -0.629 | glycan array binding signal (z-score) [34]: -0.125 | glycan array binding signal (z-score) [35]: 0.43 | glycan array binding signal (z-score) [36]: -0.123 | glycan array binding signal (z-score) [37]: -0.618 | glycan array binding signal (z-score) [38]: 5.22 | glycan array binding signal (z-score) [39]: -0.314 | glycan array binding signal (z-score) [40]: 3.3 | glycan array binding signal (z-score) [41]: -0.618 | glycan array binding signal (z-score) [42]: -0.427 | glycan array binding signal (z-score) [43]: -0.521 | glycan array binding signal (z-score) [44]: -0.054 | glycan array binding signal (z-score) [45]: 0.335 | glycan array binding signal (z-score) [46]: -0.298 | glycan array binding signal (z-score) [47]: -0.39 | glycan array binding signal (z-score) [48]: -0.741
